AMA1 RON2 block: disrupts binding of P. falciparum AMA1 to RON2 | Potency, µM (highest dose often 58.2 µM), for inactives: at the highest dose activity change, negative = inhibition, usual class: inhibitors | AlphaScreen AMA1-biotinylated RON2 peptide binding | actives 0.2% (n = 360,000); active = well fitted inhibition curve with a large enough effect; inconclusive = small, poorly fitted or top-dose-only effect; inactive = no such curve, though single readings can be large or run the other way;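 also: potency is read from the fitted curve at half-maximal effect; 0% = vehicle wells and -100% = peptide control; nearly all actives have a fitted effect of over 45% in size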
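AMA1 (3D7) with his tag at 25 nM final met compounds first, then biotinylated RON2 peptide at 25 nM; detection used donor plus acceptor beads, 10 µg/mL apiece, read by AlphaScreen after 30 min at room temperature.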
Lassa entry inh: Lassa virus entry inhibition; Lassa virus pseudotype entry inhibition, cell reporter; Potency, µM (highest dose often 37.9 µM), without a hit: at the highest dose activity change, negative = inhibition, most hits filed as inhibitors; actives 1.2% (n = 300,000); calls by dose curve; tested in HEK293 cells; also: potency is read from the fitted curve at half-maximal effect; % is scaled to controls: 0 for no effect and ±100 for the full control effect; nearly all actives have a fitted effect of over 50% in size
Shiga toxin inh: blocks Shiga toxin action in Vero cells; actives 9.2% (n = 290,000); inhibition, % at 38.7 µM; AID 2315; Vero cells, Shiga toxin protein synthesis inhibition reporter; in the data active = inhibition mostly above about 28%, no sharp cut-off; inactive = mostly below about 43%; also: 0% is about no effect
Cycloheximide cs: affects cycloheximide protein synthesis inhibition readout, counter-screen; cell reporter, cycloheximide protein synthesis inhibition counterscreen; max response, %; actives 12% (n = 300,000); in the data active = max response mostly above about 13%, no sharp cut-off; inactive = mostly below about 14%; also: read at 38.3 µM for the half of the compounds with a filed dose; 0% is about no effect
Marburg entry inh: inhibitors of Marburg virus binding or cell entry. Potency, µM (series often up to 37.8 µM), without a hit: at the highest dose activity change, negative = inhibition, usual class: inhibitors. actives 1.8% (n = 300,000). Marburg virus pseudotyped entry inhibition, cell reporter; calls by dose curve; tested in HEK293 cells; also: potency is read from the fitted curve at half-maximal effect; % is scaled to controls: 0 for no effect and ±100 for the full control effect
Numbers without * were called inactive; ? = inconclusive; . = no result shown; + = active, no number; [ ] = another dose, or the depositor's remark. Shown is part of a subset that was picked to be rich in hits.

SMILES	AMA1 RON2 block	Lassa entry inh	Shiga toxin inh	Cycloheximide cs	Marburg entry inh
C=Cc1ccc(CSc2nc(-c3ccccc3Cl)nc3c2Cc2c(CO)cnc(C)c2O3)cc1	.	-8%[46.1 µM]	.	.	.
Cn1c2ccccc2c(=O)c2cc(C#Cc3ccccn3)ccc21	49%	.	11	23*	.
N#CC1=C(SCC(=O)c2ccccc2)NC2=C(C(=O)CCC2)C1c1ccco1 (centres undefined)	-21%	?	72*	66*	?
CNc1nc(-c2ccccc2)cc(C)c1S(C)(=O)=O	70%	19%[46.1 µM]	27	29	-15%[46.1 µM]
CN(C)c1ccc(CNC(=O)C2(C)Cc3c(-c4ccc5c(c4)OCO5)ccnc3O2)cc1 (centres undefined)	28µM*	.	.	.	.
O=C(NCC(O)c1ccccc1)c1cccs1 (centres undefined)	11%	.	79*	42*	.
NC(=O)c1ccc2nc(NC(=O)c3ccc(N)cc3)sc2c1	11%	?	33*	20*	?
Cn1c(NCc2ccccc2Cl)nc2ccccc21	-2%	.	.	.	.
CCN1C(=O)C(CC(=O)Nc2c(C)cccc2C)Nc2cc(S(=O)(=O)N(C)C)ccc21 (centres undefined)	5%	-3%	8	1	0%[46.1 µM]
COc1ccc(C(=O)OCC(=O)N(C)C2CCS(=O)(=O)C2)cc1Br (centres undefined)	15%	.	.	.	.
Oc1ccccc1C=NNC(=S)NN=Cc1ccccc1O	38%	?	.	.	?
Cc1cccc(NC(=O)CSc2nnc(-c3cccs3)o2)c1	.	24%[46.1 µM]	.	.	?
COc1cccc(CNc2nc3cc(-c4cccc(C(=O)NCCO)c4)sc3c(=O)n2C)c1	-7%	.	.	.	.
CC(C)C1C(=O)Nc2ccc(S(=O)(=O)NCCc3ccc(Cl)cc3)cc21 (centres undefined)	.	7%[46.1 µM]	.	.	.
COc1ccc(-c2noc(-c3ccc(Cl)cc3)n2)cc1	21%	?	48*	25*	?
Cc1ccc(C(=O)CSc2nnc3c4ccccc4nc(C(C)(C)C)n23)cc1	15%	?	6	-3	6.3µM*
CC1(C(=O)NCC2CC2)Cc2c(-c3ccc4c(c3)OCO4)ccnc2O1 (centres undefined)	-1%	.	.	.	.
CC(=O)Nc1ccc(NC(=O)Nc2cccc(Cl)c2)cc1	-11%	.	50*	27*	.
CCN1CCCC1CNC(=O)c1ccc(Sc2ccccc2Cl)c([N+](=O)[O-])c1 (centres undefined)	16%	-21%	-19	-3	?
Cc1ccc(C2=Nc3ccccc3N=C(c3ccc([N+](=O)[O-])cc3)C2)c(O)c1	3%[11.6 µM]	1%	166*	26*	-13%
N#Cc1c(NC(=O)c2cccc3ccccc23)sc2c1CCCC2	.	0.2µM*	.	.	.
CNc1sc(C(=O)c2cccs2)c(N)c1-c1nc2ccccc2s1	25%	?	176*	40*	-26%
O=C(NCCO)c1cccc2c1C(=O)c1ccccc1-2	-4%	4%	17	9	7%
O=C(Nc1ccc2c(c1)CCCN2C(=O)c1ccccc1)c1ccccc1	2%	?	54*	22*	?
CC(C)c1ccc(NC2CCCN(C(=O)c3cccc4nccnc34)C2)cc1 (centres undefined)	-18%	.	-5	9	.
SMILES	AMA1 RON2 block	Lassa entry inh	Shiga toxin inh	Cycloheximide cs	Marburg entry inh
CC(=O)c1ccc(Sc2ccc(C(C)=O)cc2)cc1	3%	?	40*	37*	12%
NC(=O)c1c(NC(=O)CN2CCCC2)sc2c1CCCC2	46%	0%	21*	26*	0%
COc1cc(N2CCN(C(C)C)CC2)ccc1Nc1nc(Nc2cccc3ncccc23)c2cc[nH]c2n1	.	20µM*	.	.	.
COc1cccc(Nc2nc(-c3ccc(O)cc3)cs2)c1	24%	6%	78	35*	22%
CCN(CC)C(=O)C1=C(C)N(Cc2ccc(OC)cc2)C(=O)C(CC(=O)NCC2CCCCC2)C1 (centres undefined)	8%	.	.	.	.
COc1cc(OC)c(C(=O)O/N=C(\N)c2ccccn2)cc1OC	58%	.	78*	14*	.
O=C(NCCN1CCC(n2c(=O)[nH]c3ccccc32)CC1)c1ccccc1C(F)(F)F	8%	.	.	.	.
CC(C)C(=O)Nc1cccc(NC(=S)NC(=O)c2ccc(Cl)cc2)c1	57%	-29%	67*	65*	?
Cc1ccc(/C=C(\C#N)c2nc3ccccc3[nH]2)s1	-4%	-6%	53*	49*	2%
COc1ccc(CC(=O)Nc2nnc(C(C)C)s2)cc1OC	-7%	7%	-30	-10	22%
Cn1c2ccccc2c(=O)c2ccc(C#CC3(N)CCCCC3)cc21	10%	.	85*	45*	.
CC(=O)c1nc2ccccc2n1S(=O)(=O)c1ccc(C)cc1	10%	-2%	3	23*	-3%
CCOC(=O)c1sc(NC(=O)Nc2ccccc2Cl)cc1C	-1%	7.9µM*	113*	69*	?
N=C(N)SCc1ccccn1	0%	-24%	4	7	?
Cc1ccc(C(C)C)cc1OCC(=O)NC1CCCCCCC1	9%	?	.	.	?
Cc1nnc(N2C(=O)C(=O)/C(=C(\O)c3ccc4c(c3)CC(C)O4)C2c2ccccc2)s1 (centres undefined)	6%	?	50*	25*	0%[46.1 µM]
O=C(O)CCCC(=O)Nc1cccc(-c2nc3ccccc3[nH]2)c1	35%	13%	-14	-3	11%
O=C(C1=C(O)C(=O)N(c2nccs2)C1c1ccccc1)c1cc2ccccc2o1 (centres undefined)	9%	?	59*	44*	?
CCCn1cnc2c(=S)nc(N)[nH]c21	84%	.	-8	1	.
CCOC(=O)c1c(NC(=O)c2ccoc2C)sc(C)c1C	0%	-2%	-7	-2	-7%[46.1 µM]
COc1ccc2cc3cc(C(=O)NCCC(C)C)oc3nc2c1	1%	3.5µM*	51	-1	10%
CC(C)(C)C(=O)Nc1nnc(SCc2cccc(F)c2)s1	-4%	.	91*	53*	.
CC(=O)Nc1nc2ccc(NC(=O)c3ccco3)cc2s1	10%	22%	55*	45*	?
Cc1noc(C)c1-c1ccc2ncnc(NCc3ccc4c(c3)OCO4)c2c1	.	.	20	18	.
CCN(CC)CCN(Cc1cc2ccc(C)cc2[nH]c1=O)C(=O)Nc1ccc(Cl)cc1	1%	28%[46.1 µM]	78*	38*	?
SMILES	AMA1 RON2 block	Lassa entry inh	Shiga toxin inh	Cycloheximide cs	Marburg entry inh
O=C(CC1CCCCC1)Nc1nc2ccccc2s1	6%	?	59*	33*	-6%[46.1 µM]
S=C(Nc1ccc(Cl)cc1)c1nc2ccccc2[nH]1	15%	?	66*	59*	?
Cc1ccc(NC(=O)c2c(-c3ccccc3Cl)noc2C)nc1	9%	-1%[46.1 µM]	8	-1	-8%[46.1 µM]
C/C(=N\Nc1nncc2ccccc12)c1ccc(OCC(=O)N(C)C)cc1	80%	-1%[46.1 µM]	138*	44*	3%[46.1 µM]
COc1ccc(NC(=O)C2CC(c3ccc(OC)c(OC)c3)=NO2)cc1OC (centres undefined)	-2%	1%	-15	1	-4%
Cc1nc(NC(=O)c2ccc(Br)o2)sc1C	4%	-29%	63*	45*	-3%
CC1CCn2c(nc3cc(C(=O)NCc4ccc(OC(C)C)cc4)ccc32)C1 (centres undefined)	.	20%[46.1 µM]	.	.	.
Cc1ccc(C(=O)Nc2ccc3nccnc3c2)cc1	-1%	?	48*	24*	?
COC(=O)c1ccccc1NC(=O)NCCc1ccccc1OC	-20%	0%[46.1 µM]	83*	28*	?
COc1ccc(-c2nc(CS(=O)CC(=O)NCCN3CCCCC3C)c(C)o2)cc1OC (centres undefined)	15%	.	-7	-2	.
CCCNc1nc(Cl)nc(Nc2ccc(Cl)cc2)n1	-4%	?	8	15*	?

Compound activity deposited in PubChem BioAssay by National Center for Advancing Translational Sciences (NCATS).
